p53ts 39C kill – p53ts cell cytotoxicity, nonpermissive temperature. Potency, µM (doses to about 46.1 µM), without a hit: top-dose activity change, negative = cell killing, actives largely listed as cytotoxic. 130,000 tested, 1.5% active. H1299-p53A138V viability at 39C, ATP luminescence, 24 h. AID 902; also: nearly all actives have a fitted effect of over 55% in size
FLuc inh – firefly luciferase inhibition. P08659. purified firefly luciferase, luminescence, 8 min. Potency, µM (top dose mostly 57.1 µM), for inactives: top-dose activity change, negative = inhibition, usual class: inhibitors. 72,000 tested, 2.2% active; also: nearly all actives have a fitted effect of over 40% in size
Target sequence (P08659 whole entry, looked up): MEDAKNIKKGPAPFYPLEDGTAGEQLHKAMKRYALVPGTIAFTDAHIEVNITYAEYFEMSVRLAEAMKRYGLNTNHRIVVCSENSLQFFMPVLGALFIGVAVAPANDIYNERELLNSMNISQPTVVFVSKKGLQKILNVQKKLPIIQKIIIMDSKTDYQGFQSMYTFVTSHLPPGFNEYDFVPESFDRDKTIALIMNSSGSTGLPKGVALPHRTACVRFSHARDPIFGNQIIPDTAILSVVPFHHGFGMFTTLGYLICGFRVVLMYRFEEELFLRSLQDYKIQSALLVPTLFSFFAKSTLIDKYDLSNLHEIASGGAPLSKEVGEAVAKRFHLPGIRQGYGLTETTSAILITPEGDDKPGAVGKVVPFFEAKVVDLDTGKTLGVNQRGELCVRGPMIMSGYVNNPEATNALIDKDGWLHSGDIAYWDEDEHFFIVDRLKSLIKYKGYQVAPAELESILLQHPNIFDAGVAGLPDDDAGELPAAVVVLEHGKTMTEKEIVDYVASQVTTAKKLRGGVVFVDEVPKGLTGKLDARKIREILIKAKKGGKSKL
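Titration-based qHTS; buffer 50 mM imidazole pH 7.2, 50 mM KCl, 7 mM MgCl2, 10 uM ATP, 0.01% Tween 20, 0.05% BSA; luciferase/luciferin detector mix added after compound; 8 min, ambient; luminescence.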
p53ts 32C tox – cytotoxicity in p53ts cells at permissive temperature | Potency, µM (top dose mostly 46.1 µM), for the others: top-dose activity change, negative = cytotoxicity, most hits filed as cytotoxic | 130,000 tested, 0.93% active | H1299-p53A138V at 32C, ATP luminescence viability, 24 h;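 also: 0% = DMSO and -100% = full killing by reference compound; nearly all actives have a fitted effect of over 55% in size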
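ATP-content luminescence (ATPlite) read-out after 24 h compound exposure at 32C in H1299-p53A138V cells (600/well). Tested up to 46 uM. Normalized to DMSO (0%) and 100 uM tamoxifen (100% killing); Hill-fit AC50.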
* marks the source's active call; other numbers are inactive results; ? = inconclusive; / = no result given; ! = not active in a repeat; [ ] = dose if it differs, or a comment. An excerpt weighted towards active compounds, which were near 2.5% of everything screened. Calls follow the shape of the dose curve; as a rule, active = well fitted curve in the direction sought with a large enough effect; inconclusive = small, poorly fitted or top-dose-only effect, or another doubt; inactive = no such curve, though single readings can be large; an effect the other way counts as inactive or inconclusive. Unless noted, % is scaled to controls: 0 for no effect and ±100 for the full control effect; potency is read from the fitted curve at half-maximal effect.

SMILES	p53ts 39C kill	FLuc inh	p53ts 32C tox
COc1ccc(C(=O)Nc2ccc3nc(SCC(=O)N4CCOCC4)sc3c2)cc1	18%	/	-6%
O=C(O)c1ccc(Cl)c(S(=O)(=O)Nc2ccccc2)c1	-3%	/	4%
O=C(CC(c1ccccc1)c1cc(Br)ccc1O)NCCN1CCOCC1 (stereo not drawn)	8%	2%	1%
CCN(CCCNC(=O)c1nn(-c2ccc(OC)cc2)c(=O)c2c1c1ccccc1n2C)c1ccccc1	9%	/	-7%
COc1ccc(Cl)cc1NC(=O)Cn1c(=O)n(Cc2cccs2)c(=O)c2cccnc21	-30%	/	7%
CC1CN(C(c2cccs2)c2sc3ncnn3c2O)CC(C)O1 (stereo not drawn)	14%	0%	12%
COc1ccccc1N1CCN(c2ccc(-c3ccccc3)nn2)CC1	2µM*	0.63µM*	3.2µM*
Cc1nn(Cc2ccc(Cl)cc2Cl)c(C)c1NC(=O)C1C2CCC(O2)C1C(=O)O (stereo not drawn)	4%	/	-11%
Cc1c(N=Cc2nc3ccccc3n2C)c(=O)n(-c2ccccc2)n1C	6%	4µM*	5%
CCCCC(=O)Nc1c(C(=O)N2CCN(c3ccccc3)CC2)oc2ccccc12	16µM*	/	17%
Cc1cc(NC(=O)CCS(=O)(=O)c2nc(-c3ccccc3)cc(C(F)(F)F)n2)no1	?	-1%	?
CCOCCCNC(=O)c1ccc2c(c1)OCO2	-7%	-2%	-7%
O=C(NCc1ccc(Cl)cc1)C(=O)Nc1ccc(Br)cc1	7%	/	5%
Oc1ccc(Nc2nc(-c3ccc(Cl)cc3)nc3ccccc23)cc1	16µM*	/	?
N=C1N=C(N)c2cc3ccccc3cc21	?	/	12%[1.84 µM]
O=C(CSc1nc2cc(Cl)ccc2s1)N1CCN(C(=O)c2ccco2)CC1	8%	?	12%
O=C1c2[nH]nc(-c3ccccc3O)c2C(c2ccc(F)cc2)N1Cc1ccco1 (stereo not drawn)	18%	9%	27%
Cc1ccc(-c2nc3cc(N)ccc3o2)c(C)c1	7%	-1%	9%
O=C(Nc1ccc(Cl)cc1)c1ccc2c(c1)OCO2	-29%	4µM*	?
CCCCc1ccc(-c2ccc(C)cc2O)nc1	?	10µM*	13µM*
Cc1ccc(CS(=O)(=O)c2ncc(Cl)c(C(=O)Nc3nnc(C(C)C)s3)n2)cc1	5µM*	/	13µM*
O=C(O)c1ccc2cc(-c3ccc(O)c(C45CC6CC(CC(C6)C4)C5)c3)ccc2c1	?	/	20µM*
O=c1cc(-c2ccccc2O)oc2ccc3ccccc3c12	2µM*	0.5µM*	2.5µM*
O=S(=O)(C[C@H](O)C(Cl)(Cl)Cl)NNc1ccccc1	11%[9.22 µM]	6%[11.4 µM]	12%[9.22 µM]
COc1ccc(CC(=O)Nc2cccc(-c3nnc(-c4ccccc4)o3)c2)cc1OC	2%	-15%	-20%
SMILES	p53ts 39C kill	FLuc inh	p53ts 32C tox
Cc1cnc(CNc2ncncc2-c2ccccc2C(F)(F)F)cn1	6%	1%[2.29 µM]	-2%
Nc1ncn([C@@H]2O[C@@H](CO)[C@@H](O)[C@H]2O)c(=O)n1	/	0%	/
Cc1onc(-c2ccccc2Cl)c1C(=O)Nc1ccc2c(c1)OCO2	-8%	/	5%
O=C(COc1ccc2oc(-c3ccccc3)cc(=O)c2c1)NCc1ccco1	-20%	7.9µM*	-19%
C=CCOc1ccc(CNc2nccs2)cc1OCC	9%	/	14%
O=c1c2ccccc2nc(/C=C/c2ccccc2)n1CCc1ccccc1	3%	/	/
Cc1cc(C)cc(O)c1	-11%	/	1%[1.84 µM]
CCCCN(CC)S(=O)(=O)c1ccc(C(=O)Nc2nnc(COC)o2)cc1	?	2%	-24%
Cc1ccc(NC(=O)Cn2c(=O)n(CC(=O)NCCc3ccccc3)c(=O)c3ccccc32)cc1	?	/	11%
O=C(Nc1nc2ccccc2[nH]1)c1ccccc1F	1.6µM*	1µM*	1.3µM*
COc1ccc(OCC(O)Cn2c(=N)n(CCN3CCCCC3)c3ccccc32)cc1 (stereo not drawn)	13µM*!	1%	-28%
CC(=NC1CCCCC1)C1=C(O)c2ccccc2C1=O	?	7.9µM*	?
Cc1ccc(C(=O)Nc2cccc(C(=O)O)c2)cc1S(=O)(=O)N1CCCC1	6.3µM*	/	13µM*
Cc1c(CC(=O)N2CCCCC2)c(=O)oc2cc3occ(C(C)(C)C)c3cc12	-7%	/	10%
COc1ccc(-n2cc(-c3ccc4c(c3)OCO4)n(CC(=O)Nc3cc(Cl)ccc3C)c2=O)cc1	10µM*	/	10µM*
Cc1cccc(CS(=O)(=O)c2ncc(Cl)c(C(=O)Nc3nnc(C(C)C)s3)n2)c1	5µM*	/	16µM*
Cc1cc(=O)n2[nH]c(NCc3ccc(F)cc3)nc2n1	-3%	/	-4%
COc1ccc(-c2ccc3c(n2)CCCN3C[C@H](O)CN2CCCc3nc(-c4ccc(Br)cc4)ccc32)cc1	-7%[9.22 µM]	-2%[11.4 µM]	-13%[9.22 µM]
CCC(=O)NC(c1ccccc1OC)c1ccc2cccnc2c1O (stereo not drawn)	-18%	/	-2%
CCOc1ccc(Nc2ncnc3c2cnn3-c2ccccc2)cc1	15%	3%	4%
CC(C)(c1cc(Br)c(OCC(Br)CBr)c(Br)c1)c1cc(Br)c(OCC(Br)CBr)c(Br)c1 (stereo not drawn)	-13%	/	11%[1.84 µM]
Cc1oc(-c2cccc(Cl)c2)nc1CN1CCC(C(=O)NC(C)c2ccccc2)CC1 (stereo not drawn)	-6%	/	0%
CC(C)Oc1ccc(C(=O)Nc2nnc(SCC(=O)N3CCOCC3)s2)cc1	0.5µM*	/	0.63µM*
O=C(NCCN1CCOCC1)c1ccc(-n2c(=O)c(=O)[nH]c3ccccc32)cc1	1%	/	7%
Cc1ccc(NC(=O)Cn2cc(C(=O)c3ccco3)c3ccccc32)cc1C	-13%	/	4%
SMILES	p53ts 39C kill	FLuc inh	p53ts 32C tox
COc1cc(/C=C/C(=O)O)cc(OC)c1OC	2%	/	-7%
CCc1nc(SCC(=O)Nc2ccc(NC(C)=O)cc2)n[nH]1	13%	/	5%
Cc1cc(C2N=C(N)Nc3nc4ccccc4n32)c(C)n1-c1ccccc1Cl (stereo not drawn)	-9%	2%	-16%
O=C1c2[nH]nc(-c3ccccc3O)c2C(c2cccc(OCc3ccccc3)c2)N1CCO (stereo not drawn)	15%	/	10%
Cc1nc(NCc2ccccc2)c2nc(-c3ccccc3)n(CCN3CCOCC3)c2n1	-3%	/	-1%
COc1ccc(OC)c([C@H]2Nc3ccccc3NC3=C2C(=O)CC(C)(C)C3)c1Br	/	-8%[11.4 µM]	/
CCCN(CCC)C(=O)CSc1c2c(nc3ccc(Cl)cc13)CCCC2	?	/	20µM*
CCCCN1C(=O)c2[nH]nc(-c3ccccc3O)c2C1c1ccc(C(C)(C)C)cc1 (stereo not drawn)	13µM*	/	?
Cc1ccc(OCC(=O)Nc2cccc3ccc(C)nc23)c(C)c1	18%	/	-3%
